In the library only some 7.1% were active in any assay of this set; here they are far more common.
ATXN_viability: cell viability loss in ATXN counter-screen; S2 cells (HEK-293 line with an ATXN2-luciferase reporter) viability, CellTiter-Fluor protease fluorescence, 24 h; 400,000 compounds, 0.49% hits; AID 651635; Potency, µM (titrated, usually from 56.7 µM), actives largely listed as cytotoxic; further: nearly all actives have a fitted effect of over 40% in size
IL1B_secr_inh: inhibitors of inflammasome signaling (IL-1 beta secretion); THP-1 LPS/ATP IL-1B secretion, AlphaLISA, 16 h; hits give low values; activity change, % at 57.5 µM; 360,000 compounds, 4.7% hits; AID 743279; in the data active means activity change below about -50%; inconclusive means mostly about -30% to -49%
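Secreted IL-1B measured by AlphaLISA bead assay after 16 h compound exposure of THP-1 cells; compounds (final up to 57.5 uM) added 1 h before LPS (250 ng/mL) and ATP (1.25 mM) stimulation; lower signal means less secretion.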
ATXN2_expr_inh: inhibitors of ATXN2 expression; AID 1745845; 360,000 compounds, 0.72% hits; Potency, µM (highest dose often 57 µM), usual class: inhibitors; HEK-293 ATXN2-luciferase reporter, luminescence, 24 h; further: nearly all actives have a fitted effect of over 55% in size
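ATXN2-luciferase reporter cells (luciferase flanked by upstream and downstream ATXN2 gene portions) were treated 24 h at 37 °C with compounds at up to 57 uM. SteadyGlo luminescence gave expression; GF-AFC fluorescence gave viability.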
MCF10A_rerep: induces DNA re-replication in MCF 10a normal breast cells | MCF 10A DNA re-replication, Hoechst nuclear intensity, 48 h | Potency, µM (series often up to 46.1 µM), usual class: activators | 350,000 compounds, 2.9% hits | AID 624296; further: nearly all actives have a fitted effect of over 50% in size
SW480_rereplic: induces DNA re-replication in SW480 colon adenocarcinoma cells. SW480 DNA re-replication, Hoechst DNA content imaging, 48 h. Potency, µM (doses to about 46.1 µM), most hits filed as activators. 340,000 compounds, 1.8% hits; further: nearly all actives have a fitted effect of over 55% in size
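Compounds, transferred as 23 nL by pin tool, were incubated with cells for 48 hr; DNA content per nucleus was then quantified by Hoechst staining and fluorescence plate imaging.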
PINK1_modulator: modulators of PINK1 expression. PINK1 immunofluorescence, high-content cytometry, 24 h. Potency, µM (highest dose often 76.6 µM), most hits filed as activators. 410,000 compounds, 0.2% hits. AID 624263; active means well fitted activation curve with a large enough effect; inconclusive means small, poorly fitted or top-dose-only effect; cell line not stated here; further: nearly all actives have a fitted effect of over 65% in size
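PINK1 protein level read as immunofluorescence by microplate cytometer in a fixed, stained stable cell line after 24 h exposure to five compound concentrations, with CCCP as control.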
A number is an active result; n = inactive; u = inconclusive; x = no result given; [ ] = dose if it differs, or a comment. Unless noted, the call rests on the fitted dose curve; in most records, active means well fitted curve in the direction sought with a large enough effect; inconclusive means small, poorly fitted or top-dose-only effect, or another doubt; inactive means no such curve, though single readings can be large; an effect the other way counts as inactive or inconclusive.

SMILES ATXN_viability IL1B_secr_inh ATXN2_expr_inh MCF10A_rerep SW480_rereplic PINK1_modulator
Cc1nc(NCc2cnn(C)c2)sc1-c1ccn(-c2cccc(F)c2)n1 n x x x x n
CCc1ccc(NC(=O)N2CCN(c3nnc(C)c4c(C)n(-c5ccc(Cl)cc5)nc34)CC2)cc1 n x u x x n
Cc1ccc(-c2noc(CCC(=O)Nc3ccc(F)cc3Cl)n2)cc1 x x x x x n
CCOC(=O)Cc1ccc(NC(=O)n2ncc3cc(Cl)ccc32)cc1 n x 20µM x x n
CCCS(=O)(=O)N1CCN(Cc2ccc(OCc3ccccc3)c(OC)c2)CC1 n -73.5 n n n x
Cc1ccc(/C=N/Nc2ncc(Cl)cc2Cl)s1 n n n n 5.8µM n

Screens from PubChem.
